Records with an inconclusive call do not appear. Activity calls are given as the source filed them. Unless noted, calls follow the shape of the dose curve; as a rule, active = well fitted curve in the direction sought with a large enough effect in the repeat runs; inconclusive = weak or mixed curves; inactive = no such curve, though single readings can be large; an effect the other way counts as inactive or inconclusive.
How the values were obtained:
[1] = qHTS assay to identify small molecule antagonists of the retinoid acid receptor (RAR) signaling pathway - cell viability counter screen (AID 1159551); also: nearly all actives have a fitted effect of over 35% in size
Method in brief: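 Following overnight attachment, C3RL4 reporter cells received DMSO-dissolved compounds and then retinol (1 uM final). Six hours later at 37 C, ATP content was measured by CellTiter-Glo luminescence.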

[2] = qHTS assay to identify small molecule antagonists of the retinoic acid receptor (RAR) signaling pathway (AID 1159552; also: nearly all actives have a fitted effect of over 50% in size)
Method in brief: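 Quantitative HTS in C3RL4 RARE-luciferase reporter cells. Compounds were added with 1 uM (final) retinol; luminescence was read after 6 hr.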

[3] = qHTS assay to identify small molecule agonists of the retinoic acid receptor (RAR) signaling pathway (AID 1159553)
Method in brief: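 Cell line C3RL4, RARE luciferase reporter. Treatment: compounds in DMSO, 6 hr, 37 C, 5% CO2, after overnight plating. Detection: luminescence, 30 min RT after reagent.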

[4] = qHTS assay to identify small molecule antagonists of the estrogen related receptor (ERR) signaling pathway from Tox21 library - cell viability counter screen (AID 1224834); also: nearly all actives have a fitted effect of over 30% in size
Method in brief: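 Viability readout (CellTiter-Fluor fluorescence, 30 min at 37 C) multiplexed with the ERR assay; cells treated 17.5 h at 37 C with compounds delivered in DMSO.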

[5] = target: Luciferin 4-monooxygenase (Photinus pyralis) (UniProt P08659); assay: qHTS assay to identify small molecule inhibitors of firefly luciferase (AID 1224835); also: nearly all actives have a fitted effect of over 25% in size
Chain of Luciferin 4-monooxygenase (Photinus pyralis) (P08659 whole entry, looked up): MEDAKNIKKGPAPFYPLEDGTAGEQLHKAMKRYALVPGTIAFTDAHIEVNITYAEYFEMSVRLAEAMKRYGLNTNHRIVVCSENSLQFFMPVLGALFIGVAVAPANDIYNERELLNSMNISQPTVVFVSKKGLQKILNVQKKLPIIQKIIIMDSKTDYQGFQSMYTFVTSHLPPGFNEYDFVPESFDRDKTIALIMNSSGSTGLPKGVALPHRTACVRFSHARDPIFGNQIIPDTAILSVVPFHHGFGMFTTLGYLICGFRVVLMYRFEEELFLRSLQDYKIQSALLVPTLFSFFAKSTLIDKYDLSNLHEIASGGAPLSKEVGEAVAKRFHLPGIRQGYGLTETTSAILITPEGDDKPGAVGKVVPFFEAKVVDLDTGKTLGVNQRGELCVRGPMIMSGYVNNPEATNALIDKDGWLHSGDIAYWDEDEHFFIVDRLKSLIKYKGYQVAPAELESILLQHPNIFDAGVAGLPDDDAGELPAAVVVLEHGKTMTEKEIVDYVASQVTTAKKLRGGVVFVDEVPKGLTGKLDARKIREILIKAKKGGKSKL
Method in brief: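 Biochemical qHTS: compounds run as interplate titrations against purified firefly enzyme, with D-luciferin and ATP each at its KM concentration. Light output recorded by CCD imaging.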

[6] = qHTS assay to identify small molecule agonists of the constitutive androstane receptor (CAR) signaling pathway - cell viability counter screen (AID 1224836); also: nearly all actives have a fitted effect of over 45% in size
Method in brief: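 Counter screen multiplexed with the CAR reporter readout: HepG2 cells co-transfected with hCAR and the CYP2B6-2.2kb construct receive a 15-concentration compound series and 0.75 uM PK11195 (final), then CellTiter-Fluor fluorescence is read after 23 h.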

[7] = qHTS assay to identify small molecule antagonists of the constitutive androstane receptor (CAR) signaling pathway - cell viability counter screen (AID 1224837); also: nearly all actives have a fitted effect of over 45% in size
Method in brief: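 Fluorescence from CellTiter-Fluor served as the viability signal. Human hepatoma HepG2 cells stably bearing hCAR and CYP2B6-2.2kb received compound plus CITCO (50 nM final) for 23 hr.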

[8] = target: Nuclear receptor subfamily 1 group I member 3 (Homo sapiens) (UniProt Q14994); assay: qHTS assay to identify small molecule antagonists of the constitutive androstane receptor (CAR) signaling pathway (AID 1224838);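 also: HepG2 cells stably expressing hCAR with CYP2B6 luciferase reporter stimulated by CITCO; nearly all actives have a fitted effect of over 40% in size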
Chain of Nuclear receptor subfamily 1 group I member 3 (Homo sapiens) (Q14994 whole entry, looked up): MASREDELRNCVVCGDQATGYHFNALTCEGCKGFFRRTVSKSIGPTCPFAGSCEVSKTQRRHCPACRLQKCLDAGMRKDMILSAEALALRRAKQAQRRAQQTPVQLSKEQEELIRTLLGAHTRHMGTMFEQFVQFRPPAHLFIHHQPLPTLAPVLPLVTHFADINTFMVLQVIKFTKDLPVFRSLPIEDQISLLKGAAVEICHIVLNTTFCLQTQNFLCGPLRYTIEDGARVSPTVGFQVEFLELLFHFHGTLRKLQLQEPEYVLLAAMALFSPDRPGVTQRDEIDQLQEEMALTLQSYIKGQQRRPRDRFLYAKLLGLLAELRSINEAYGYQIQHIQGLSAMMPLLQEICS
Method in brief: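 Quantitative HTS in double-stable HepG2-CYP2B6-hCAR cells. After 4 h plating, cells get compound (15 concentrations) and CITCO at 50 nM final, incubate 24 h at 37 C, then ONE-Glo luminescence is read.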

[9] = target: Nuclear receptor subfamily 1 group I member 3 (Homo sapiens) (UniProt Q14994); assay: qHTS assay to identify small molecule agonists of the constitutive androstane receptor (CAR) signaling pathway (AID 1224839); also: nearly all actives have a fitted effect of over 15% in size
Method in brief: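 A 15-concentration quantitative screen uses HepG2 cells co-transfected stably with human CAR and CYP2B6-2.2kb reporter. Treatment lasts 24 h with 0.75 uM PK11195 final present; ONE-Glo luminescence is the signal.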

[10] = qHTS assay to identify small molecule antagonists of the estrogen related receptor signaling pathway with the pleiotropic PPARgamma coactivator (PGC) from Tox21 10K library - cell viability counter screen (AID 1224840; active = well fitted cell-killing curve with a large enough effect in the repeat runs, not every such curve was filed as active; also: nearly all actives have a fitted effect of over 40% in size)
Method in brief: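 Compounds in DMSO, alongside positive and negative controls, were pinned onto PGC/ERR cells (2,000 per well). Exposure lasted 17.5 hours at 37 C, followed by a 30-minute CellTiter-Fluor incubation and fluorescence reading.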

[11] = target: Thyrotropin receptor (Homo sapiens) (UniProt P16473); assay: qHTS assay to identify small molecule agonists of the thyroid stimulating hormone receptor (TSHR) signaling pathway (AID 1224843; calls by dose curve; also: nearly all actives have a fitted effect of over 45% in size)
Chain of Thyrotropin receptor (Homo sapiens) (P16473 whole entry, looked up): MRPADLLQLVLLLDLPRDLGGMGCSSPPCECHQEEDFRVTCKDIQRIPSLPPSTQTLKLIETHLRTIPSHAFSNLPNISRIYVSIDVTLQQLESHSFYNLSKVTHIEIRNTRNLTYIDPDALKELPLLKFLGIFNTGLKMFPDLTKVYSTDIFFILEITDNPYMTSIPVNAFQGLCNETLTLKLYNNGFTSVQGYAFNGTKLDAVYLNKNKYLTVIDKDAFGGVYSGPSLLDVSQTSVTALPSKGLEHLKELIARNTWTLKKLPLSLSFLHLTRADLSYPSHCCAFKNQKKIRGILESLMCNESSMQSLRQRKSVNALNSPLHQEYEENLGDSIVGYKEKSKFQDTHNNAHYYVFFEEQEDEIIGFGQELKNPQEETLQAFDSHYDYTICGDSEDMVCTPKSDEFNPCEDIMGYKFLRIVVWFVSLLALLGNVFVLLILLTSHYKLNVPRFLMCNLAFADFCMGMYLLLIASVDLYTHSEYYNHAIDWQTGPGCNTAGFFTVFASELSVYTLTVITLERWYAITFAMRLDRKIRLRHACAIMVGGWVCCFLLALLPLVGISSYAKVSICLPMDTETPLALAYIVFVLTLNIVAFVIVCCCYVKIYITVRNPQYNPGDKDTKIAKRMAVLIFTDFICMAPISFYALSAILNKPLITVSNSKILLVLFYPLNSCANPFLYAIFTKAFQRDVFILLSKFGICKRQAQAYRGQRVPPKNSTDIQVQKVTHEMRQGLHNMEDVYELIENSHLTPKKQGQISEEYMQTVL
Method in brief: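 TSHR-HEK293 cells in agonist mode, 30 min room-temperature step, then cAMP measured by competitive HTRF (cAMP-d2 with anti-cAMP cryptate) after 1 h at room temperature. Tested at 15 concentrations in triplicate.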

[12] = qHTS assay to identify small molecule agonists of the hypoxia (HIF-1) signaling pathway - cell viability counter screen (AID 1224844; calls by dose curve; also: nearly all actives have a fitted effect of over 50% in size)
Method in brief: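 Luminescent ATP content (CellTiter-Glo, 30 min, room temperature) served as the viability measure in HRE-bla ME-180 cells exposed to compounds for 17 hrs in low-serum medium (0.5% dialyzed FBS).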

[13] = qHTS assay to identify small molecule agonists of H2AX (AID 1224845; active = well fitted activation curve with a large enough effect in the signal ratio in the repeat runs, not every such curve was filed as active; the % refers to the signal ratio)
Method in brief: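 Wild-type CHO-K1 cells, plated overnight, exposed 3hr at 37C to 15 concentrations (0.76% DMSO final). Lysed, then HTRF anti-pH2AX (S139) cryptate and anti-H2AX-d2 antibodies, 24 hr room temperature; 665/620 nm emission read.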

[14] = qHTS assay to identify small molecule agonists of the hypoxia (HIF-1) signaling pathway (AID 1224846; active = well fitted activation curve with a large enough effect in the signal ratio in the repeat runs, not every such curve was filed as active; the % refers to the signal ratio)
Method in brief: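 Measured by blue/green FRET after loading CCF4-AM: beta-lactamase expressed from a hypoxia response element in ME-180 cells. Test agents were delivered in DMSO and left 17 hrs; cells had been plated 5 hrs earlier in low-serum (0.5% dialyzed FBS) medium.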

[15] = qHTS assay to identify small molecule agonists of H2AX - cell viability counter screen (AID 1224847; calls by dose curve; also: top concentration of the series differs between compounds; nearly all actives have a fitted effect of over 30% in size)
Method in brief: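 We seed wild-type CHO-K1 cells overnight, treat them for 3 hr at 37C with compounds in 15-concentration series, and quantify remaining viability by CellTiter-Glo luminescence.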

[16] = qHTS RealTime-Glo MT Cell Viability Assay in HepG2 cells - 24 hour (AID 1224867); also: nearly all actives have a fitted effect of over 50% in size
Method in brief: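 HepG2 suspension premixed with RealTime-Glo reagents is plated at 600 cells per well and left 5 h at 37 C/5% CO2. Compounds in DMSO then go in, and bioluminescence reflecting viable cell number is recorded over 40 h.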

[17] = qHTS assay to identify small molecule antagonists of the estrogen related receptor signaling pathway with the pleiotropic PPARgamma coactivator (PGC) from Tox21 10K library (AID 1224841; call rule not given here; also: actives are mostly falling curves and most rising ones were filed inactive; nearly all actives have a fitted effect of over 50% in size)
Method in brief: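 Compound exposure ran 18 hours at 37 C in PGC/ERR cells (2,000/well) that had first rested 6 hours in a 37 C/5% CO2 incubator. Luciferase activity was then detected with One-Glo after a 30-minute room-temperature step.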

[18] = qHTS assay to identify small molecule agonists of the estrogen related receptor signaling pathway with the pleiotropic PPARgamma coactivator (PGC) from Tox21 10K library (AID 1224842); also: nearly all actives have a fitted effect of over 15% in size
Method in brief: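 PGC/ERR reporter cell line, 2,000 cells per well, incubated 6 h at 37 C before 23 nL compound in DMSO was added. After 18 h at 37 C, One-Glo luminescence read following 30 min at room temperature.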

[19] = qHTS assay to identify small molecule antagonists of the estrogen related receptor (ERR) signaling pathway from Tox21 library (AID 1224848); also: nearly all actives have a fitted effect of over 50% in size
Method in brief: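 ERR reporter cell line (from NTP) seeded 2,000 cells/well, rested 6 h at 37 C/5% CO2, then pin-dosed with compounds in DMSO. After 18 h at 37 C, ONE-Glo added; luminescence read after 30 min at room temperature.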

[20] = qHTS assay to identify small molecule agonists of the estrogen related receptor (ERR) signaling pathway from Tox21 library (AID 1224849; calls by dose curve; also: nearly all actives have a fitted effect of over 15% in size); conditions: ERR reporter cell line, ONE-Glo luciferase, 18 h; at 92.4 µM (top of the series) unless noted
Method in brief: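 We plated ERR reporter cells, waited 6 h, added compounds in DMSO by pin tool and incubated them 18 h at 37 C. ONE-Glo was then added and luminescence read after 30 min.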
% is scaled to controls: 0 for no effect and ±100 for the full control effect.

CC(C)C(C)C
inactive: outcome [1] | outcome [2] | Potency [3] | outcome [4] | Potency [5] | outcome [6] | outcome [7] | outcome [8] | Potency [9] | outcome [10] | Potency [11] | outcome [12] | outcome [13] | outcome [14] | outcome [15] | outcome [16]

CC(CN1CC(=O)NC(=O)C1)N1CC(=O)NC(=O)C1 (configuration not stated)
inactive: outcome [1] | outcome [2] | Potency [3] | outcome [4] | Potency [5] | outcome [6] | outcome [7] | outcome [8] | Potency [9] | outcome [10] | Potency [17] | Potency [18] | outcome [12] | outcome [13] | outcome [15] | outcome [19] | activity change, positive = activation [20] -5.55% | outcome [16]

COC(=O)N/N=C/c1c[n+]([O-])c2ccccc2[n+]1[O-]
inactive: outcome [1] | outcome [2] | Potency [3] | outcome [4] | Potency [5] | outcome [6] | outcome [7] | outcome [8] | Potency [9] | outcome [10] | Potency [17] | Potency [18] | Potency [11] | outcome [14] | outcome [15] | outcome [19] | activity change, positive = activation [20] 16.4% [at 42.5 µM] | outcome [16]

CCCCN1C(=O)c2ccccc2C1=O
inactive: outcome [1] | outcome [2] | Potency [3] | outcome [4] | Potency [5] | outcome [6] | outcome [7] | outcome [8] | Potency [9] | outcome [10] | Potency [17] | Potency [18] | Potency [11] | outcome [12] | outcome [13] | outcome [14] | outcome [19] | activity change, positive = activation [20] 6.09% | outcome [16]

Nc1cc(S(=O)(=O)O)ccc1O
inactive: outcome [1] | outcome [2] | Potency [3] | outcome [4] | Potency [5] | outcome [6] | outcome [7] | outcome [8] | Potency [9] | outcome [10] | Potency [17] | Potency [18] | outcome [14] | outcome [15] | outcome [19] | activity change, positive = activation [20] 6.11% | outcome [16]

CCCCCCCCCCCCCCCC(=O)OC
inactive: activity change, negative = cytotoxicity [1] 3.42% [at 19 µM] | activity, negative = inhibition [2] -7.57% [at 19 µM] | Potency [3] | viability change, negative = cytotoxic [4] 2.97% [at 19 µM] | activity change, negative = inhibition [5] 0.26% [at 23.6 µM] | viability change, negative = cytotoxic [6] -0.61% [at 19 µM] | activity change, negative = cytotoxicity [7] -4.04% [at 19 µM] | activity, negative = inhibition [8] -5.63% [at 19 µM] | activation [9] -1.6% [at 19 µM] | viability change, negative = cytotoxic [10] 5.32% [at 19 µM] | activation [11] -0.158% [at 19 µM] | activity change, negative = cytotoxicity [12] 9.89% [at 15.8 µM] | activation (H2AX phosphorylation) [13] 4.71% [at 31.6 µM] | activation [14] 0.217% [at 15.8 µM] | activity change, negative = cytotoxicity [15] -4.52% [at 31.6 µM] | activity change, negative = cytotoxicity [16] -0.801% [at 15.8 µM]

C=CCCCCCCCCCCCCCC
inactive: activity change, negative = cytotoxicity [1] 0.725% [at 19 µM] | activity, negative = inhibition [2] -7.34% [at 19 µM] | Potency [3] | viability change, negative = cytotoxic [4] 3.18% [at 19 µM] | activity change, negative = inhibition [5] 0.285% [at 23.6 µM] | viability change, negative = cytotoxic [6] 7.15% [at 19 µM] | activity change, negative = cytotoxicity [7] -0.461% [at 19 µM] | activity, negative = inhibition [8] 6.03% [at 19 µM] | activation [9] -0.195% [at 19 µM] | viability change, negative = cytotoxic [10] 2.94% [at 19 µM] | activation [18] -5.23% [at 19 µM] | activation [11] 2.45% [at 19 µM] | activation (H2AX phosphorylation) [13] -0.234% [at 31.6 µM] | activation [14] -0.445% [at 15.8 µM] | activity change, negative = cytotoxicity [15] 0.186% [at 31.6 µM] | activity, negative = inhibition [19] 3.1% [at 19 µM] | activity change, positive = activation [20] 1.6% [at 19 µM] | activity change, negative = cytotoxicity [16] 0.31% [at 15.8 µM]
